Here are results for 66 sequences from the supplement of paper PMC10338343.

± gives the standard deviation.

For assay [1], the system named is MILI (PIWIL2) piRISC loaded with piRNA #1 (26 nt). The assay is described as follows: pre-steady-state target cleavage rate (min^-1); guide: piRNA #1 5'p-UGAGGUAGUAGGUUGUAUAGUAUCCA; higher = faster piRNA-guided slicing of the target. The conditions noted are these: auxiliary factor: 500 nM mouse GTSF1. The method in brief: (§1)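 A burst-and-steady-state fit was used to obtain the pre-steady-state cleavage rate. The input data were sequencing reads of uncleaved targets, normalised to depth and to weakly complementary targets, from a […] transcribed, DNA-blocked target RNA library mixed with 1 nM active affinity-purified piRISC holding one synthetic guide, with or without 500 nM GTSF1 partner protein, in HEPES–potassium acetate buffer at 33 °C for 0–8 or 0–960 min. Three trials were pooled and k3 was capped at 0.0001 min^-1.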

Assay [2] has as its system EfPiwi piRISC loaded with piRNA #1 (26 nt). The assay is described as follows: pre-steady-state target cleavage rate (min^-1); auxiliary factor: 500 nM Ephydatia muelleri Gtsf1; guide: piRNA #1 5'p-UGAGGUAGUAGGUUGUAUAGUAUCCA; MIWI and MILI are mouse PIWI proteins and EfPiwi is from a freshwater sponge; tags in brackets are library labels; higher = faster piRNA-guided slicing of the target. A digest of the protocol: as §1

For the sequence GGAGACGAUUCAAUACAACCUACUACCUCA, the figures for the “pre-steady-state target cleavage rate” value in assay [1] and in assay [2] were 0.104 ± 0.012 and 0.0447 ± 0.018, respectively.
For the sequence GGAGACGAUACUAUUACAACCUACUACCUCA, the results for the “pre-steady-state target cleavage rate” value in assay [1] and in assay [2] were 0.172 ± 0.011 and 0.0508 ± 0.019, respectively.
As for GGAGACGUUUCUAUACAACCUACUACCUCA, the entries for the “pre-steady-state target cleavage rate” value in assay [1] and in assay [2] were 0.105 ± 0.013 and 0.0117 ± 0.0062, respectively.
In the case of GGAGACGAUUACUAUACAACCUACUACCUCA, the “pre-steady-state target cleavage rate” value amounted to 0.147 ± 0.0094 in assay [1] and 0.0159 ± 0.0066 in assay [2].
In the same order, the values of GGAGACGAUACUAUACAACCUACUACCUCCA are 0.214 ± 0.014 and 0.02 ± 0.0073.
As for GGAGAGGAUAGUAUACAACCUACUACCUGA, the figures for the “pre-steady-state target cleavage rate” value in assay [1] and in assay [2] were 0.0327 ± 0.0082 and 0.00298 ± 0.0022, respectively.
For GGAGACCUAUCUUUACAACCUACUACCUCA the same measures were 0.063 ± 0.0089 and 0.0058 ± 0.0037.
As for GGAGAGGAUACUAUACAAGCUACUUCCUCA, the “pre-steady-state target cleavage rate” value in assay [1] came out at 0.0737 ± 0.013; in assay [2], 0.00375 ± 0.0015.
With GGAGAGGAUACAAUACAACCUACUAGCUCA, the “pre-steady-state target cleavage rate” value was 0.068 ± 0.011 in assay [1] and 0.00253 ± 0.0018 in assay [2].
Turning to GGAGUGGAUAGUAUACAACCUACUACGUCA, the figures for the “pre-steady-state target cleavage rate” value in assay [1] and in assay [2] were 0.0386 ± 0.0083 and 0.00277 ± 0.0018, respectively.
Consider GGAGACGAUACAAAACAACCUACUACCUCA, for which the “pre-steady-state target cleavage rate” value was 0.149 ± 0.018 in assay [1] and 0.00359 ± 0.0033 in assay [2].
For GGAGACCAUACUAUAGCAACCUACUACCUCA the same measures were 0.191 ± 0.016 and 0.00736 ± 0.0044.
For the sequence GGAGAGGAUACUAUAGAACCUUCUACCUCA, the entries for the “pre-steady-state target cleavage rate” value in assay [1] and in assay [2] were 0.00389 ± 0.0026 and 0.003 ± 0.002, respectively.
In the same order, the values of GGAGACCAUACUAUACAACCUACUAGCUCA are 0.137 ± 0.025 and 0.00491 ± 0.0023.
For GGAGACGAUACUAUACAACCUACUACGUCA, the entries for the “pre-steady-state target cleavage rate” value in assay [1] and in assay [2] were 0.081 ± 0.012 and 0.00658 ± 0.002, respectively.
Regarding GGAGUGGAUACUAUACAACCUACUACCAGA, the “pre-steady-state target cleavage rate” value in assay [1] turned out to be 0.034 ± 0.0071; in assay [2], 0.00419 ± 0.0019.
Turning to GGAGACGAUACUAUACAACCUACACCUCA, the “pre-steady-state target cleavage rate” value in assay [1] was determined as 0.00588 ± 0.0025; in assay [2], 0.00474 ± 0.0027.
Consider GGAGACGAUACUAUACAACGUACUACCACA, for which the “pre-steady-state target cleavage rate” value in assay [1] turned out to be 0.0317 ± 0.0055; in assay [2], 0.0042 ± 0.0021.
GGAGACGAUACUAUAGAAGCUACUACCUCA: the figures for the “pre-steady-state target cleavage rate” value in assay [1] and in assay [2] were 0.16 ± 0.014 and 0.00294 ± 0.0013, respectively.
For GGAGACGAUACUAUUCAACCUACAACCUCA the same measures were 0.103 ± 0.013 and 0.0024 ± 0.0017.
Consider GGAGACCAUACUAUCCAACCUACUACCUCA, for which the “pre-steady-state target cleavage rate” value in assay [1] was 0.178 ± 0.017; in assay [2], 0.00636 ± 0.0033.
Consider GGAGACCUUACUAUUCAACCUACUACCUCA, for which the “pre-steady-state target cleavage rate” value was 0.15 ± 0.012 in assay [1] and 0.00413 ± 0.0039 in assay [2].
On to GGAGACCUUUCUAUACAACCUACUACCUCA, for which the figures for the “pre-steady-state target cleavage rate” value in assay [1] and in assay [2] were 0.0895 ± 0.0097 and 0.11 ± 0.036, respectively.
Consider GGAGAGGAUACUAUACCAACCUACUACCUCA, for which the “pre-steady-state target cleavage rate” value in assay [1] is 0.0443 ± 0.0084; in assay [2], 0.00837 ± 0.0039.
Take GGAGAGCAUACUAUACAACGUACUACCUCA: the entries for the “pre-steady-state target cleavage rate” value in assay [1] and in assay [2] were 0.0213 ± 0.003 and 0.00394 ± 0.0014, respectively.
Take GGAGUGGAUACUAUUCAACCUACUACCACA: the “pre-steady-state target cleavage rate” value in assay [1] came to 0.093 ± 0.0098; in assay [2], 0.00327 ± 0.0022.
For GGAGUGGAUACUAUACAACCUAGCUACCUCA the same measures were 0.0643 ± 0.006 and 0.003 ± 0.0015.
Regarding GGAGAGGUUACUAUACAACGUACUACCUCA, the “pre-steady-state target cleavage rate” value worked out at 0.00751 ± 0.0028 in assay [1] and 0.00457 ± 0.0015 in assay [2].
On to GGAGACCAUACUAUACAACCUACUACCGUCA, for which the “pre-steady-state target cleavage rate” value was determined as 0.141 ± 0.023 in assay [1] and 0.00677 ± 0.0025 in assay [2].
Take GGAGACGAUACAAUACAACCUAGUACCUCA: the figures for the “pre-steady-state target cleavage rate” value in assay [1] and in assay [2] were 0.0665 ± 0.011 and 0.00289 ± 0.0015, respectively.
Turning to GGAGAGGAUACUAUGCAACCUACUACCUCA, the entries for the “pre-steady-state target cleavage rate” value in assay [1] and in assay [2] were 0.214 ± 0.011 and 0.242 ± 0.091, respectively.
For GGAGACCUAUCUAUACAAGCUACUACCUGA, the “pre-steady-state target cleavage rate” value in assay [1] was determined as 0.125 ± 0.019; in assay [2], 0.00244 ± 0.0023.
For GGAGAGGAUACUAUACAACCUACUACCGCA the same measures were 0.0764 ± 0.015 and 0.00593 ± 0.0021.
Turning to GGAGACCUAACAAUACAUCCUACUACCUCA, the entries for the “pre-steady-state target cleavage rate” value in assay [1] and in assay [2] were 0.191 ± 0.031 and 0.00431 ± 0.0035, respectively.
As for GGAGACGAUACAUACAACCUACUACCUCA, the “pre-steady-state target cleavage rate” value in assay [1] stood at 0.158 ± 0.019; in assay [2] it was 0.00551 ± 0.0028.
As to GGAGACGAUCCUAUACAACCUACUACCUCA, the entries for the “pre-steady-state target cleavage rate” value in assay [1] and in assay [2] were 0.174 ± 0.025 and 0.0157 ± 0.0085, respectively.
As to GGAGUGGAUACUAUACAACCUCCUACCUCA, the “pre-steady-state target cleavage rate” value is 0.0339 ± 0.0035 in assay [1] and 0.0053 ± 0.0019 in assay [2].
With GGAGACCUAACUACUACAACCUACUACCUCA, the “pre-steady-state target cleavage rate” value in assay [1] is 0.107 ± 0.026; in assay [2], 0.00946 ± 0.0059.
GGAGAGGAUACUAUACAACCUACUAGCACA: the results for the “pre-steady-state target cleavage rate” value in assay [1] and in assay [2] were 0.00642 ± 0.0042 and 0.00322 ± 0.0016, respectively.
For GGAGAGCAUACUAUACAACCAACUACCUCA the same measures were 0.00634 ± 0.0024 and 0.00434 ± 0.0022.
As to GGAGACGAUACUAAACAACCUACUACCUCA, the “pre-steady-state target cleavage rate” value in assay [1] worked out at 0.207 ± 0.016; in assay [2] it was 0.0292 ± 0.012.
Turning to GGAGAGCAUACUUUACAACCUACUACCUCA, the “pre-steady-state target cleavage rate” value in assay [1] was determined as 0.138 ± 0.01; in assay [2] it was 0.0083 ± 0.0045.
In the same order, the values of GGAGACCUAUGAAUACAACCUACAUACCUCA are 0.00848 ± 0.0021 and < 0.0001.
Consider GGAGACGAUACUAUACAACCAACUACGUCA, for which the “pre-steady-state target cleavage rate” value is 0.00504 ± 0.0028 in assay [1] and 0.00251 ± 0.0018 in assay [2].
For GGAGACCAUACUAUACAACCUACUAUCCUCA the same measures were 0.219 ± 0.019 and 0.00375 ± 0.0028.
Turning to GGAGACGAUACUAUACUACCUACUACCACA, the “pre-steady-state target cleavage rate” value is 0.209 ± 0.016 in assay [1] and 0.00202 ± 0.0018 in assay [2].
For the sequence GGAGACGAUACUAUUCAACCUACUACGUCA, the “pre-steady-state target cleavage rate” value in assay [1] is 0.0915 ± 0.011; in assay [2], 0.00311 ± 0.0016.
In the case of GGAGACGAAACUAUACAACCUACUACCACA, the “pre-steady-state target cleavage rate” value in assay [1] was determined as 0.219 ± 0.031; in assay [2] it was 0.00352 ± 0.0032.
For GGAGACCUUACUAUACAUCCUACUACCUGA the same measures were 0.195 ± 0.033 and 0.00345 ± 0.0024.
For the sequence GGAGACCUAUGUAUUCAACCUACUACCACA, the “pre-steady-state target cleavage rate” value is 0.0995 ± 0.016 in assay [1] and < 0.0001 in assay [2].
Turning to GGAGUGGAUGACUAUACAACCUACUACCUCA, the “pre-steady-state target cleavage rate” value was determined as 0.0838 ± 0.019 in assay [1] and 0.00475 ± 0.0037 in assay [2].
On to GGAGUGGAUACAAUACAACCUACAACCUCA, for which the “pre-steady-state target cleavage rate” value in assay [1] was found to be 0.0772 ± 0.01; in assay [2] it was 0.00248 ± 0.0013.
Consider GGAGAGGAUAACUAUACAACCUACUACCUCA, for which the figures for the “pre-steady-state target cleavage rate” value in assay [1] and in assay [2] were 0.0525 ± 0.0054 and 0.104 ± 0.039, respectively.
For GGAGUGGAUACUAUACAACGUACUAGCUCA the same measures were 0.0104 ± 0.0027 and 0.00412 ± 0.0023.
Regarding GGAGUGGAUACUGAUACAACCUACUACCUCA, the “pre-steady-state target cleavage rate” value in assay [1] amounted to 0.144 ± 0.01; in assay [2], 0.0129 ± 0.0062.
With GGAGUGGAUACUAUACAACGUACUACCUCA, the “pre-steady-state target cleavage rate” value in assay [1] turned out to be 0.0277 ± 0.0034; in assay [2], 0.00682 ± 0.0022.
For GGAGAGGAUACUAAACAACCUACUUCCUCA the same measures were 0.0102 ± 0.0039 and 0.00239 ± 0.0016.
For GGAGUGGAUACUAUACAACCUACUGACCUCA the same measures were 0.0789 ± 0.011 and 0.00401 ± 0.0014.
With GGAGACGAUACUAAACAACCUAGUACCUCA, the “pre-steady-state target cleavage rate” value in assay [1] amounted to 0.049 ± 0.0087; in assay [2], 0.00281 ± 0.0023.
Turning to GGAGACGAUACUAUACAACCUACUACGACA, the results for the “pre-steady-state target cleavage rate” value in assay [1] and in assay [2] were 0.131 ± 0.022 and 0.0045 ± 0.0019, respectively.
Take GGAGACCAUACUAUACUACCUACUACCUGA: the “pre-steady-state target cleavage rate” value in assay [1] amounted to 0.134 ± 0.019; in assay [2], 0.00271 ± 0.0014.
In the case of GGAGACCAUACUAUAAAACCUACUACCUCA, the “pre-steady-state target cleavage rate” value turned out to be 0.2 ± 0.016 in assay [1] and 0.00433 ± 0.0026 in assay [2].
Consider GGAGACCUUAACUAUACAACCUACUACCUCA, for which the “pre-steady-state target cleavage rate” value was 0.138 ± 0.01 in assay [1] and 0.113 ± 0.039 in assay [2].
For GGAGUGGAUACUAUACAACCUACUACGUCA the same measures were 0.0515 ± 0.0063 and 0.00568 ± 0.0024.
For GGAGAGGGUACUAUACAACCUACUACCUCA the same measures were 0.145 ± 0.013 and 0.0162 ± 0.0072.
Take GGAGACGAUACUAUACAACCUCACUACCUCA: the results for the “pre-steady-state target cleavage rate” value in assay [1] and in assay [2] were 0.00413 ± 0.0033 and 0.0049 ± 0.0024, respectively.
